Source: publication PMC11006913
Positions count from the first letter of the chain named.

Tests used:
Test in all cases: PBM; 200 nM protein, PBS
Settings in all cases: dsDNA, one strand shown
HOXC9 [1] = molecular target: HOXC9 (Homo sapiens, UniProt P31274 178-260, K195R)
HOXC9 [2] = molecular target: HOXC9 (Homo sapiens, UniProt P31274 178-260)
MSX2 [3] = molecular target: MSX2 (Homo sapiens, UniProt P35548 130-214, R199I)
HOXC9 [4] = molecular target: HOXC9 (Homo sapiens, UniProt P31274 178-260, R193K)
MSX2 [5] = molecular target: MSX2 (Homo sapiens, UniProt P35548 130-214)
HOXC9 [6] = molecular target: HOXC9 (Homo sapiens, UniProt P31274 178-260, R222W)
MSX2 [7] = molecular target: MSX2 (Homo sapiens, UniProt P35548 130-214, F161Y)
HOXA2 [8] = molecular target: HOXA2 (Homo sapiens, UniProt O43364 129-215, R185T)
HOXA2 [9] = molecular target: HOXA2 (Homo sapiens, UniProt O43364 129-215, Y150S)
HOXA2 [10] = molecular target: HOXA2 (Homo sapiens, UniProt O43364 129-215)
HOXA2 [11] = molecular target: HOXA2 (Homo sapiens, UniProt O43364 129-215, R185K)
PROP1 [12] = molecular target: PROP1 (Homo sapiens, UniProt O75360 56-141)
PROP1 [13] = molecular target: PROP1 (Homo sapiens, UniProt O75360 56-141, R99H)
PROP1 [14] = molecular target: PROP1 (Homo sapiens, UniProt O75360 56-141, F88S)
NKX2-6 [15] = molecular target: T1, NKX2-6 (Homo sapiens, UniProt A6NCS4 118-204)
T1 sequence: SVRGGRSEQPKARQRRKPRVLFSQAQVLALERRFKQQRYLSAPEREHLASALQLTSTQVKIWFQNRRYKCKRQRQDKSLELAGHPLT

NKX2-6 [16] = molecular target: T2, NKX2-6 (Homo sapiens, UniProt A6NCS4 118-204, F151L)
T2 sequence: T1 sequence with F34L

HOXD13 [17] = molecular target: HOXD13 (Homo sapiens, UniProt P35453 263-343, T313R)
HOXD13 [18] = molecular target: HOXD13 (Homo sapiens, UniProt P35453 263-343)
HOXD13 [19] = molecular target: HOXD13 (Homo sapiens, UniProt P35453 263-343, T313A)
NKX2-6 [20] = molecular target: T3, NKX2-6 (Homo sapiens, UniProt A6NCS4 118-204, R150C)
T3 sequence: T1 sequence with R33C

CRX [21] = molecular target: CRX (Homo sapiens, UniProt O43186 26-111, E42D)
PITX2 = PITX2 (Homo sapiens, UniProt Q99697 72-157)
CRX [22] = molecular target: CRX (Homo sapiens, UniProt O43186 26-111, R41L)
HOXB6 [23] = molecular target: HOXB6 (Homo sapiens, UniProt P17509 132-218, K202E)
HOXB6 [24] = molecular target: HOXB6 (Homo sapiens, UniProt P17509 132-218)
ALX1 [25] = molecular target: ALX1 (Homo sapiens, UniProt Q15699 118-204, L144V)
ALX1 [26] = molecular target: ALX1 (Homo sapiens, UniProt Q15699 118-204, L144R)
ALX1 [27] = molecular target: ALX1 (Homo sapiens, UniProt Q15699 118-204)
ALX1 (Homo sapiens, UniProt Q15699 118-204), sequence (Q15699 118-204): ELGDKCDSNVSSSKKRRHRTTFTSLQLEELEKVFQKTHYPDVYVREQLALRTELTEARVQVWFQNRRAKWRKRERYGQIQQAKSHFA

HOXC9 (Homo sapiens, UniProt P31274 178-260), sequence (P31274 178-260): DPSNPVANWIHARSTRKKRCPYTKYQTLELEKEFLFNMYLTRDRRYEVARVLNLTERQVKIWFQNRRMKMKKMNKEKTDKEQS
HOXC9 (Homo sapiens, UniProt P31274 178-260, R222W), sequence (P31274 178-260 R222W): as the sequence (P31274 178-260) above, with R45W counted along it
HOXC9 (Homo sapiens, UniProt P31274 178-260, K195R), sequence (P31274 178-260 K195R): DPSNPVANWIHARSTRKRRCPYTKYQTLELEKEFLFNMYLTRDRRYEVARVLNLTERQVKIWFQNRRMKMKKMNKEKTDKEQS
HOXC9 (Homo sapiens, UniProt P31274 178-260, R193K), sequence (P31274 178-260 R193K): as the sequence (P31274 178-260) above, with R16K counted along it
MSX2 (Homo sapiens, UniProt P35548 130-214, R199I), sequence (P35548 130-214 R199I): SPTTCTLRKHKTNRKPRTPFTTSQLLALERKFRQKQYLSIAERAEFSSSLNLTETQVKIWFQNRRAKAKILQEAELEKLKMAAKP
MSX2 (Homo sapiens, UniProt P35548 130-214), sequence (P35548 130-214): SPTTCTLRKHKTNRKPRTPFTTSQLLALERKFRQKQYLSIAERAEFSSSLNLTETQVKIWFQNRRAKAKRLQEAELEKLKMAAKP
HOXA2 (Homo sapiens, UniProt O43364 129-215, Y150S), sequence (O43364 129-215 Y150S): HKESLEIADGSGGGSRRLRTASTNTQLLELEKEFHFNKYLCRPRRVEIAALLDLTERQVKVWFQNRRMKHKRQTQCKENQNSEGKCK
HOXA2 (Homo sapiens, UniProt O43364 129-215), sequence (O43364 129-215): as the sequence (O43364 129-215 Y150S) above, with S22Y counted along it
MSX2 (Homo sapiens, UniProt P35548 130-214, F161Y), sequence (P35548 130-214 F161Y): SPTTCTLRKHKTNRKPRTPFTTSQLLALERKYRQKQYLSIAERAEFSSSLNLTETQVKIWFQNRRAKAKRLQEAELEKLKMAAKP
HOXA2 (Homo sapiens, UniProt O43364 129-215, R185T), sequence (O43364 129-215 R185T): as the sequence (O43364 129-215 Y150S) above, with S22Y, R57T counted along it
HOXB6 (Homo sapiens, UniProt P17509 132-218), sequence (P17509 132-218): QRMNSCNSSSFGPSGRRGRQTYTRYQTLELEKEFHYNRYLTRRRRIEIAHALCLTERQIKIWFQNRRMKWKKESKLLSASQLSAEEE
HOXD13 (Homo sapiens, UniProt P35453 263-343, T313R), sequence (P35453 263-343 T313R): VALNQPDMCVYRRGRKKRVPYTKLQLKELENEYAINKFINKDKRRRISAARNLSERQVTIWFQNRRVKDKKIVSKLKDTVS
CRX (Homo sapiens, UniProt O43186 26-111, R41L), sequence (O43186 26-111 R41L): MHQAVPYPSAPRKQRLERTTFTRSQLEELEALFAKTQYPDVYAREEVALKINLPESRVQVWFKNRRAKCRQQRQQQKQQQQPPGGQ
PROP1 (Homo sapiens, UniProt O75360 56-141), sequence (O75360 56-141): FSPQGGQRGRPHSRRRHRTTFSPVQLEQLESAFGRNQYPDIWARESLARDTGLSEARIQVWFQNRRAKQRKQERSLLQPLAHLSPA
HOXD13 (Homo sapiens, UniProt P35453 263-343, T313A), sequence (P35453 263-343 T313A): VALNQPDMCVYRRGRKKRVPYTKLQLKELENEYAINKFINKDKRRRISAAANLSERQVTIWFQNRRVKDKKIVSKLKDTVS
PROP1 (Homo sapiens, UniProt O75360 56-141, R99H), sequence (O75360 56-141 R99H): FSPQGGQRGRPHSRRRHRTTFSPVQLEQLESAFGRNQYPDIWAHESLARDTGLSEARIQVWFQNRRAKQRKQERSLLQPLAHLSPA
PROP1 (Homo sapiens, UniProt O75360 56-141, F88S), sequence (O75360 56-141 F88S): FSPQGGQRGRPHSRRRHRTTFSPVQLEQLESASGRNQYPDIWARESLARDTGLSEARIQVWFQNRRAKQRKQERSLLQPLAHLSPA
ALX1 (Homo sapiens, UniProt Q15699 118-204, L144V), sequence (Q15699 118-204 L144V): as the sequence (Q15699 118-204) above, with L27V counted along it
ALX1 (Homo sapiens, UniProt Q15699 118-204, L144R), sequence (Q15699 118-204 L144R): as the sequence (Q15699 118-204) above, with L27R counted along it
HOXB6 (Homo sapiens, UniProt P17509 132-218, K202E), sequence (P17509 132-218 K202E): as the sequence (P17509 132-218) above, with K71E counted along it
CRX (Homo sapiens, UniProt O43186 26-111, E42D), sequence (O43186 26-111 E42D): as the sequence (O43186 26-111 R41L) above, with L16R, E17D counted along it
HOXD13 (Homo sapiens, UniProt P35453 263-343), sequence (P35453 263-343): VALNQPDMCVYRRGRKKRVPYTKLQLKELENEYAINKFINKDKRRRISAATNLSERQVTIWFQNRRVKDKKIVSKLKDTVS
HOXA2 (Homo sapiens, UniProt O43364 129-215, R185K), sequence (O43364 129-215 R185K): as the sequence (O43364 129-215 Y150S) above, with S22Y, R57K counted along it

GCGTCGCC
binding signal (HOXC9 [1]): 9.69 upbm affinity estimate (log intensity, higher = more binding, comparable within an allelic series) | binding signal (HOXC9 [2]): 9.74 upbm affinity estimate (log intensity, higher = more binding, comparable within an allelic series) | binding signal (MSX2 [3]): 9.45 upbm affinity estimate (log intensity, higher = more binding, comparable within an allelic series) | binding signal (HOXC9 [4]): 9.48 upbm affinity estimate (log intensity, higher = more binding, comparable within an allelic series) | binding signal (MSX2 [5]): 9.4 upbm affinity estimate (log intensity, higher = more binding, comparable within an allelic series) | binding signal (HOXC9 [6]): 9.77 upbm affinity estimate (log intensity, higher = more binding, comparable within an allelic series) | binding signal (MSX2 [7]): 9.49 upbm affinity estimate (log intensity, higher = more binding, comparable within an allelic series)

ATTTGTTC
binding signal (HOXC9 [1]): 11 upbm affinity estimate (log intensity, higher = more binding, comparable within an allelic series) | binding signal (HOXA2 [8]): 9.37 upbm affinity estimate (log intensity, higher = more binding, comparable within an allelic series) | binding signal (HOXC9 [2]): 10.9 upbm affinity estimate (log intensity, higher = more binding, comparable within an allelic series) | binding signal (HOXC9 [4]): 11 upbm affinity estimate (log intensity, higher = more binding, comparable within an allelic series) | binding signal (HOXA2 [9]): 10.8 upbm affinity estimate (log intensity, higher = more binding, comparable within an allelic series) | binding signal (HOXA2 [10]): 9.22 upbm affinity estimate (log intensity, higher = more binding, comparable within an allelic series)

AGTAATAA
binding signal (HOXC9 [1]): 12.3 upbm affinity estimate (log intensity, higher = more binding, comparable within an allelic series) | binding signal (HOXC9 [2]): 12.3 upbm affinity estimate (log intensity, higher = more binding, comparable within an allelic series) | binding signal (MSX2 [3]): 11.4 upbm affinity estimate (log intensity, higher = more binding, comparable within an allelic series) | binding signal (HOXC9 [4]): 12.3 upbm affinity estimate (log intensity, higher = more binding, comparable within an allelic series) | binding signal (MSX2 [5]): 12.5 upbm affinity estimate (log intensity, higher = more binding, comparable within an allelic series) | binding signal (HOXC9 [6]): 10.9 upbm affinity estimate (log intensity, higher = more binding, comparable within an allelic series) | binding signal (MSX2 [7]): 12.3 upbm affinity estimate (log intensity, higher = more binding, comparable within an allelic series)

CGGAGCCC
binding signal (HOXC9 [1]): 9.46 upbm affinity estimate (log intensity, higher = more binding, comparable within an allelic series) | binding signal (HOXA2 [8]): 7.2 upbm affinity estimate (log intensity, higher = more binding, comparable within an allelic series) | binding signal (HOXC9 [2]): 9.37 upbm affinity estimate (log intensity, higher = more binding, comparable within an allelic series) | binding signal (HOXC9 [4]): 9.44 upbm affinity estimate (log intensity, higher = more binding, comparable within an allelic series) | binding signal (HOXA2 [11]): 10.2 upbm affinity estimate (log intensity, higher = more binding, comparable within an allelic series) | binding signal (PROP1 [12]): 6.65 upbm affinity estimate (log intensity, higher = more binding, comparable within an allelic series) | binding signal (PROP1 [13]): 6.77 upbm affinity estimate (log intensity, higher = more binding, comparable within an allelic series) | binding signal (HOXC9 [6]): 9.51 upbm affinity estimate (log intensity, higher = more binding, comparable within an allelic series) | binding signal (PROP1 [14]): 6.36 upbm affinity estimate (log intensity, higher = more binding, comparable within an allelic series) | binding signal (HOXA2 [9]): 10.1 upbm affinity estimate (log intensity, higher = more binding, comparable within an allelic series) | binding signal (HOXA2 [10]): 7.02 upbm affinity estimate (log intensity, higher = more binding, comparable within an allelic series)

CCTCTCCA
binding signal (HOXC9 [1]): 9.58 upbm affinity estimate (log intensity, higher = more binding, comparable within an allelic series) | binding signal (HOXC9 [2]): 9.63 upbm affinity estimate (log intensity, higher = more binding, comparable within an allelic series) | binding signal (NKX2-6 [15]): 11.5 upbm affinity estimate (log intensity, higher = more binding, comparable within an allelic series) | binding signal (HOXC9 [4]): 9.69 upbm affinity estimate (log intensity, higher = more binding, comparable within an allelic series) | binding signal (NKX2-6 [16]): 9.51 upbm affinity estimate (log intensity, higher = more binding, comparable within an allelic series) | binding signal (HOXC9 [6]): 9.7 upbm affinity estimate (log intensity, higher = more binding, comparable within an allelic series)

CTGCCTCC
binding signal (HOXC9 [1]): 9.62 upbm affinity estimate (log intensity, higher = more binding, comparable within an allelic series) | binding signal (HOXC9 [2]): 9.69 upbm affinity estimate (log intensity, higher = more binding, comparable within an allelic series) | binding signal (HOXD13 [17]): 9.53 upbm affinity estimate (log intensity, higher = more binding, comparable within an allelic series) | binding signal (HOXC9 [4]): 9.67 upbm affinity estimate (log intensity, higher = more binding, comparable within an allelic series) | binding signal (HOXD13 [18]): 9.62 upbm affinity estimate (log intensity, higher = more binding, comparable within an allelic series) | binding signal (HOXD13 [19]): 9.56 upbm affinity estimate (log intensity, higher = more binding, comparable within an allelic series) | binding signal (HOXC9 [6]): 9.6 upbm affinity estimate (log intensity, higher = more binding, comparable within an allelic series)

ATTTAACA
binding signal (HOXC9 [1]): 11.6 upbm affinity estimate (log intensity, higher = more binding, comparable within an allelic series) | binding signal (HOXC9 [2]): 11.6 upbm affinity estimate (log intensity, higher = more binding, comparable within an allelic series) | binding signal (HOXC9 [4]): 11.6 upbm affinity estimate (log intensity, higher = more binding, comparable within an allelic series)

ACGTTGGG
binding signal (HOXC9 [1]): 9.64 upbm affinity estimate (log intensity, higher = more binding, comparable within an allelic series) | binding signal (NKX2-6 [20]): 9.44 upbm affinity estimate (log intensity, higher = more binding, comparable within an allelic series) | binding signal (HOXC9 [2]): 9.65 upbm affinity estimate (log intensity, higher = more binding, comparable within an allelic series) | binding signal (HOXC9 [4]): 9.64 upbm affinity estimate (log intensity, higher = more binding, comparable within an allelic series) | binding signal (HOXC9 [6]): 9.77 upbm affinity estimate (log intensity, higher = more binding, comparable within an allelic series)

AGATTAAA
binding signal (HOXC9 [1]): 11.2 upbm affinity estimate (log intensity, higher = more binding, comparable within an allelic series) | binding signal (CRX [21]): 12.7 upbm affinity estimate (log intensity, higher = more binding, comparable within an allelic series) | binding signal (HOXC9 [2]): 11.1 upbm affinity estimate (log intensity, higher = more binding, comparable within an allelic series) | binding signal (PITX2): 12.3 upbm affinity estimate (log intensity, higher = more binding, comparable within an allelic series) | binding signal (HOXC9 [4]): 11.2 upbm affinity estimate (log intensity, higher = more binding, comparable within an allelic series) | binding signal (CRX [22]): 12.5 upbm affinity estimate (log intensity, higher = more binding, comparable within an allelic series)

ATTATCGG
binding signal (HOXC9 [1]): 11.3 upbm affinity estimate (log intensity, higher = more binding, comparable within an allelic series) | binding signal (HOXC9 [2]): 11.5 upbm affinity estimate (log intensity, higher = more binding, comparable within an allelic series) | binding signal (HOXC9 [4]): 11.4 upbm affinity estimate (log intensity, higher = more binding, comparable within an allelic series)

GAGGGTCC
binding signal (HOXC9 [1]): 9.32 upbm affinity estimate (log intensity, higher = more binding, comparable within an allelic series) | binding signal (HOXB6 [23]): 8.91 upbm affinity estimate (log intensity, higher = more binding, comparable within an allelic series) | binding signal (HOXC9 [2]): 9.31 upbm affinity estimate (log intensity, higher = more binding, comparable within an allelic series) | binding signal (HOXC9 [4]): 9.32 upbm affinity estimate (log intensity, higher = more binding, comparable within an allelic series) | binding signal (HOXC9 [6]): 9.63 upbm affinity estimate (log intensity, higher = more binding, comparable within an allelic series) | binding signal (HOXB6 [24]): 8.74 upbm affinity estimate (log intensity, higher = more binding, comparable within an allelic series)

CCTACTCG
binding signal (HOXC9 [1]): 9.67 upbm affinity estimate (log intensity, higher = more binding, comparable within an allelic series) | binding signal (HOXC9 [2]): 9.65 upbm affinity estimate (log intensity, higher = more binding, comparable within an allelic series) | binding signal (PITX2): 8.18 upbm affinity estimate (log intensity, higher = more binding, comparable within an allelic series) | binding signal (HOXC9 [4]): 9.59 upbm affinity estimate (log intensity, higher = more binding, comparable within an allelic series) | binding signal (HOXC9 [6]): 9.71 upbm affinity estimate (log intensity, higher = more binding, comparable within an allelic series)

CCCAGGTC
binding signal (HOXC9 [1]): 9.66 upbm affinity estimate (log intensity, higher = more binding, comparable within an allelic series) | binding signal (HOXC9 [2]): 9.74 upbm affinity estimate (log intensity, higher = more binding, comparable within an allelic series) | binding signal (ALX1 [25]): 6.5 upbm affinity estimate (log intensity, higher = more binding, comparable within an allelic series) | binding signal (HOXC9 [4]): 9.58 upbm affinity estimate (log intensity, higher = more binding, comparable within an allelic series) | binding signal (ALX1 [26]): 6.45 upbm affinity estimate (log intensity, higher = more binding, comparable within an allelic series) | binding signal (HOXC9 [6]): 9.65 upbm affinity estimate (log intensity, higher = more binding, comparable within an allelic series) | binding signal (ALX1 [27]): 6.46 upbm affinity estimate (log intensity, higher = more binding, comparable within an allelic series)

GAGATAAA
binding signal (HOXC9 [1]): 11.1 upbm affinity estimate (log intensity, higher = more binding, comparable within an allelic series) | binding signal (HOXC9 [2]): 11.1 upbm affinity estimate (log intensity, higher = more binding, comparable within an allelic series) | binding signal (HOXC9 [4]): 11.1 upbm affinity estimate (log intensity, higher = more binding, comparable within an allelic series)
